This is part of a sample that, as a whole, favours compounds with a hit. Of some 83,000 tested, about 20% had one in any assay.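 Values shown are percent growth following 48 h exposure of cells in 96-well plates to a single concentration of compound; below 10 was considered active.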 Calls of active or inactive are those of the source.
How the values were obtained:
Assay in all cases: NCI-60 one-dose screen, 48 h (100 = growth as untreated, 0 = no growth, -100 = all killed)
Conditions in all cases: 10 µM unless noted
DU-145 prostate = tested on: DU-145 prostate
K-562 leukemia = tested on: K-562 leukemia
MALME-3M melanoma = tested on: MALME-3M melanoma
MDA-MB-231 breast = tested on: MDA-MB-231 breast
RXF 393 renal = tested on: RXF 393 renal
SF-268 CNS = tested on: SF-268 CNS
SF-295 CNS = tested on: SF-295 CNS
SF-539 CNS = tested on: SF-539 CNS
UACC-257 melanoma = tested on: UACC-257 melanoma
M14 melanoma = tested on: M14 melanoma

Measured: growth

c1ccc2cc(Cn3c[n+](Cc4ccc5ccccc5c4)c4ccccc43)ccc2c1
inactive: DU-145 prostate 15% | SF-539 CNS 17.7%
active: K-562 leukemia -49.7% | MALME-3M melanoma -17.8% | MDA-MB-231 breast -54.1% | RXF 393 renal -56.5% | SF-268 CNS -30.5% | SF-295 CNS 6.18% | UACC-257 melanoma -38.6% | M14 melanoma -80.6%

COc1ccc(C2=NN(C(C)=O)C(c3ccc(Oc4ccnc5cc(Cl)ccc45)c(OC)c3)C2)cc1 (stereo not given)
inactive: DU-145 prostate 59.8% | K-562 leukemia 68.6% | MALME-3M melanoma 52.8% | MDA-MB-231 breast 41.9% | RXF 393 renal 23% | SF-268 CNS 76% | SF-295 CNS 49.5% | UACC-257 melanoma 70.5% | M14 melanoma 71.8%
active: SF-539 CNS 2.73%

CC(C)c1ccc(-n2c(=S)[nH]c3sc4c(c3c2=O)CCC(=O)C4)cc1
inactive: DU-145 prostate 104% | K-562 leukemia 56.7% | MALME-3M melanoma 88.7% | MDA-MB-231 breast 68.3% | RXF 393 renal 48.9% | SF-268 CNS 28.7% | SF-295 CNS 21.1% | SF-539 CNS 23.3% | UACC-257 melanoma 75.3% | M14 melanoma 60.4%

CCOC(=O)c1c(C)nc2c(c1N)CC(=O)N2Cc1cc(OC)c(OC)c(OC)c1
inactive: DU-145 prostate 80.6% | K-562 leukemia 14.6% | MALME-3M melanoma 45% | MDA-MB-231 breast 55.3% | RXF 393 renal 73.2% | SF-268 CNS 69.5% | SF-295 CNS 39.5% | SF-539 CNS 66.2% | UACC-257 melanoma 53% | M14 melanoma 28.1%

COc1ccc(C/C(C)=C(/c2ccc(OCCN3CCCCCC3)cc2)c2ccc(OC(=O)NCc3ccccc3)cc2)cc1
inactive: DU-145 prostate 95.6% | K-562 leukemia 28% | MALME-3M melanoma 95.2% | MDA-MB-231 breast 83.9% | RXF 393 renal 84% | SF-268 CNS 88.4% | SF-295 CNS 98.2% | SF-539 CNS 96.7% | UACC-257 melanoma 94.7% | M14 melanoma 95.6%

C#CC#CC#CC#CC#CC#CC#CC#CC[C@H]1OC[C@H](COC(=O)O[C@@H](C(=O)O[C@H]2C[C@@]3(O)[C@@H](OC(=O)c4ccccc4)[C@@H]4[C@]5(OC(C)=O)CO[C@@H]5C[C@H](O)[C@@]4(C)C(=O)[C@H](OC(C)=O)C(=C2C)C3(C)C)[C@@H](NC(=O)c2ccccc2)c2ccccc2)O1
inactive: DU-145 prostate 45.3% | K-562 leukemia 22.2% | MALME-3M melanoma 56.7% | MDA-MB-231 breast 62.5% | RXF 393 renal 43% | SF-268 CNS 61.7% | SF-295 CNS 44.6% | SF-539 CNS 39.8% | UACC-257 melanoma 70.9% | M14 melanoma 27.5%

COc1ccc(/C=C/C(=O)c2ccc(Nc3nc(Nc4ccc(F)cc4)nc(Nc4ccc(Cl)cc4)n3)cc2)cc1
inactive: DU-145 prostate 104% | K-562 leukemia 85.4% | MALME-3M melanoma 164% | MDA-MB-231 breast 95.3% | SF-268 CNS 100% | SF-295 CNS 81.8% | SF-539 CNS 109% | UACC-257 melanoma 107% | M14 melanoma 95.2%
active: RXF 393 renal 1.27%

Cc1ccccc1OCC(O)COc1ccccc1C
inactive: DU-145 prostate 120% | K-562 leukemia 114% | MALME-3M melanoma 88.5% | MDA-MB-231 breast 103% | RXF 393 renal 80.5% | SF-268 CNS 99.4% | SF-295 CNS 98.5% | SF-539 CNS 95.9% | UACC-257 melanoma 89.2% | M14 melanoma 98.5%

CCCCCCCCNc1cc2c3c(c1)CCCN3CCC2
active: DU-145 prostate -2.64% | MDA-MB-231 breast 6.88% | SF-539 CNS 8.74% | UACC-257 melanoma -11.6%
inactive: K-562 leukemia 18.8% | MALME-3M melanoma 48.5% | RXF 393 renal 29.1% | SF-268 CNS 18.3% | SF-295 CNS 14% | M14 melanoma 30.3%

Cc1ccc(/C=C/C(=O)c2ccc(NC(=O)CSc3nc4c([nH]3)c(=O)n(C)c(=O)n4C)cc2)c(C)c1
inactive: DU-145 prostate 40.1% | K-562 leukemia 55.9% | MALME-3M melanoma 58.7% | SF-268 CNS 46.2% | SF-295 CNS 47.6% | SF-539 CNS 55.1% | UACC-257 melanoma 62% | M14 melanoma 56.8%
active: MDA-MB-231 breast 5.32% | RXF 393 renal -3.94%

CC(=O)N/C(=C1/OC(C(O)C(O)C(O)CO)CN1C)[P+](c1ccccc1)(c1ccccc1)c1ccccc1 (stereo not given)
inactive: DU-145 prostate 105% | K-562 leukemia 97.6% | MALME-3M melanoma 90.5% | MDA-MB-231 breast 103% | RXF 393 renal 97% | SF-268 CNS 102% | SF-295 CNS 100% | SF-539 CNS 97.6% | UACC-257 melanoma 104% | M14 melanoma 99.7%

CCCC(O)Cn1ncc(C(=O)OCC)c1NC(=O)NCc1cccc(F)c1 (stereo not given)
inactive: DU-145 prostate 99.4% | K-562 leukemia 68.6% | MALME-3M melanoma 97.6% | MDA-MB-231 breast 103% | RXF 393 renal 120% | SF-268 CNS 98.4% | SF-295 CNS 93.3% | SF-539 CNS 94.8% | UACC-257 melanoma 85.2% | M14 melanoma 80.5%

Cc1ncc(C(=O)Nc2ccc(CN3CCN(C)CC3)c(C(F)(F)F)c2)cc1C#Cc1cnc(N)c2ccncc12
active: DU-145 prostate -50.5% | K-562 leukemia -32.5% | MALME-3M melanoma -72.9% | MDA-MB-231 breast -47.9% | RXF 393 renal -87.7% | SF-268 CNS -37.5% | SF-295 CNS -45.4% | SF-539 CNS -86.6% | UACC-257 melanoma -75.2% | M14 melanoma -63.7%

CCc1ccc(CCC(=O)Nc2ncc(Cc3ccc(Cl)cc3)s2)o1
inactive: DU-145 prostate 14.4% | K-562 leukemia 10.9% | MALME-3M melanoma 46.4% | MDA-MB-231 breast 60.7% | SF-268 CNS 58.4% | SF-295 CNS 17% | UACC-257 melanoma 56.6%
active: RXF 393 renal -12.8% | SF-539 CNS 2.47% | M14 melanoma 8.78%

COc1cc(OC)cc(C2C(C#N)=C(N)Oc3c2ccc2ccc(O)cc32)c1 (stereo not given)
active: K-562 leukemia 6.22% | SF-539 CNS -9% | M14 melanoma 5.6%
inactive: DU-145 prostate 10.9% | MALME-3M melanoma 39.3% | MDA-MB-231 breast 10.9% | RXF 393 renal 24.1% | SF-268 CNS 15.9% | SF-295 CNS 22.9% | UACC-257 melanoma 69.4%

CC(C)CCSc1nc(Nc2ccccc2)c(C#N)c(-c2ccccc2)n1
active: MDA-MB-231 breast 8.82%
inactive: DU-145 prostate 61.9% | K-562 leukemia 48.6% | MALME-3M melanoma 37.4% | RXF 393 renal 23.1% | SF-268 CNS 60% | SF-295 CNS 32% | SF-539 CNS 18.4% | UACC-257 melanoma 88.2% | M14 melanoma 71.4%

Cc1ccc(-c2csc(NC(=O)N3CCN(c4cc5c(cc4F)c(=O)c(C(=O)O)cn5C4CC4)CC3)n2)cc1
inactive: DU-145 prostate 16.3% | K-562 leukemia 17.1% | MDA-MB-231 breast 17.5% | RXF 393 renal 26.6% | SF-268 CNS 24.3% | SF-539 CNS 26.7% | M14 melanoma 20%
active: MALME-3M melanoma -3.8% | SF-295 CNS 4.88% | UACC-257 melanoma -4.73%

CCN1C(=O)N(CC)C2C1NN=c1s/c(=C\c3ccccc3Br)c(=O)n12 (stereo not given)
inactive: DU-145 prostate 10.5% | K-562 leukemia 13.1% | MALME-3M melanoma 42% | MDA-MB-231 breast 13.9% | RXF 393 renal 50.7% | SF-268 CNS 43.9% | UACC-257 melanoma 56%
active: SF-295 CNS 9.97% | SF-539 CNS -16% | M14 melanoma 8.22%

COc1ccc(-c2nnc(SCC(=O)Nc3ccc(/C(C)=N\O)cc3)n2-c2ccccc2)cc1OC
inactive: DU-145 prostate 88.3% | K-562 leukemia 105% | MALME-3M melanoma 61.8% | MDA-MB-231 breast 47.9% | RXF 393 renal 32.3% | SF-268 CNS 30.6% | SF-295 CNS 39.1% | SF-539 CNS 43% | UACC-257 melanoma 91.8% | M14 melanoma 89.9%

Cn1c(O)c(C(/C=C/c2ccccc2)=Nc2ccccc2N)c(=O)n(C)c1=O
inactive: DU-145 prostate 117% | K-562 leukemia 55.9% | MALME-3M melanoma 118% | MDA-MB-231 breast 91.4% | RXF 393 renal 109% | SF-268 CNS 114% | SF-295 CNS 105% | SF-539 CNS 107% | UACC-257 melanoma 106% | M14 melanoma 104%

CC(C)C[C@@H](C(=O)N[C@H](C(=O)OC1CCCC1)c1ccccc1)[C@H](O)C(=O)NO
active: MDA-MB-231 breast 9.77% | RXF 393 renal 7.55%
inactive: DU-145 prostate 68.3% | K-562 leukemia 22.7% | MALME-3M melanoma 38.3% | SF-268 CNS 88.9% | SF-295 CNS 60.8% | SF-539 CNS 52.2% | UACC-257 melanoma 36% | M14 melanoma 54.5%

CCCCCCCC/C=C\CCCCCCCCOc1ccccc1CC(=O)NCC[N+]1(C)CCCCC1
inactive: DU-145 prostate 67.1% | K-562 leukemia 36.3% | MALME-3M melanoma 69.8% | MDA-MB-231 breast 59.8% | RXF 393 renal 28.6% | SF-268 CNS 39.2% | SF-295 CNS 97.4% | SF-539 CNS 95.1% | UACC-257 melanoma 61.5% | M14 melanoma 65.5%

Cc1ccc(O)c(NC(=O)c2ccc(CNc3ccnc(C(F)(F)F)c3)cc2)c1
inactive: DU-145 prostate 107% | K-562 leukemia 24.2% | MALME-3M melanoma 59.9% | MDA-MB-231 breast 48.9% | RXF 393 renal 92% | SF-268 CNS 79.9% | SF-295 CNS 17.2% | SF-539 CNS 35.1% | UACC-257 melanoma 71.3% | M14 melanoma 49.2%

C/C(=C(/c1ccc(Cl)cc1)c1ccc(OCCCN(C)C)cc1)c1ccc(Cl)cc1
inactive: DU-145 prostate 95.5% | K-562 leukemia 16.9% | MALME-3M melanoma 96.4% | MDA-MB-231 breast 99.2% | RXF 393 renal 77.6% | SF-268 CNS 88.5% | SF-295 CNS 110% | SF-539 CNS 99% | UACC-257 melanoma 103% | M14 melanoma 91.5%

O=C1Nc2ccccc2/C1=C/c1cn(C[C@@H](O)Cn2c3ccccc3c(=O)c3ccccc32)c2ccccc12
inactive: DU-145 prostate 105% | K-562 leukemia 68.4% | MALME-3M melanoma 81.3% | MDA-MB-231 breast 50.2% | RXF 393 renal 76.8% | SF-268 CNS 72.8% | SF-295 CNS 81.6% | SF-539 CNS 84.7% | UACC-257 melanoma 100% | M14 melanoma 69.7%

CCc1cccc(Sc2cc(C(=O)N3Cc4ccc(OCCN(C)C)cc4C3)ccc2O)c1
inactive: DU-145 prostate 38.9% | K-562 leukemia 22% | MALME-3M melanoma 57.3% | MDA-MB-231 breast 80% | RXF 393 renal 72.2% | SF-268 CNS 63.8% | SF-295 CNS 78.4% | SF-539 CNS 89% | UACC-257 melanoma 63.3% | M14 melanoma 78.1%

Reference: PubChem BioAssay (NCI)
